In PubChem BioAssay (NCI):
Compounds without any hit were thinned out: in the full panel of roughly 79,000, 15% have a hit. Calls of active or inactive are those of the source. Cut-off read from the data, not from the text of the source: active = growth inhibition above about 70%; inactive = the rest.

Assays:
[1] = NCI Yeast Anticancer Drug Screen. Data for the rad52 strain (AID 147);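 note: 0% = growth of vehicle-treated control cultures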; conditions: S. cerevisiae rad52 mutant growth inhibition, hits give high values
Procedure, shortened: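 Compounds are applied to a genetically defined yeast strain lacking normal DNA damage repair, and inhibition of growth is expressed relative to cultures given vehicle only.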

[2] = NCI Yeast Anticancer Drug Screen. Data for the wt1 strain (AID 149);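 note: 0% = growth of vehicle-treated wt1 cultures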; conditions: S. cerevisiae wt1 strain (SPY 50644) growth inhibition, hits give high values
Procedure, shortened: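 Growth inhibition read against vehicle controls after compound exposure of the wt1 yeast strain.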

[3] = NCI Yeast Anticancer Drug Screen. Data for the rad50EPP+ strain (AID 151);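 note: 0% = growth of vehicle-treated control cultures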; conditions: S. cerevisiae rad50 mutant strain, hits give high values
Procedure, shortened: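 Compounds were applied to the rad50EPP+ yeast strain, which bears a defined DNA repair alteration, and growth inhibition was determined relative to vehicle-treated cultures.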

[4] = NCI Yeast Anticancer Drug Screen. Data for the mgt1 strain (AID 153); conditions: S. cerevisiae mgt1 mutant growth inhibition, hits give high values
Procedure, shortened: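 Strain: mgt1 yeast, one of a set carrying defined DNA damage repair or cell cycle control alterations. Compound-treated growth compared with vehicle.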

[5] = NCI Yeast Anticancer Drug Screen. Data for the rad50 strain (AID 155);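 note: 0% = growth of vehicle-only cultures of the same strain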; conditions: S. cerevisiae rad50 strain growth inhibition, hits give high values
Procedure, shortened: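 Readout: growth inhibition relative to vehicle-treated cultures. Compound exposure was carried out in a genetically defined yeast strain deficient in DNA damage repair.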

[6] = NCI Yeast Anticancer Drug Screen. Data for the mec2-1 strain (AID 157); conditions: S. cerevisiae mec2-1 strain, hits give high values
Procedure, shortened: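 Strain: mec2-1 (DNA repair/cell cycle alteration). Compound exposure, then growth measured; inhibition expressed relative to vehicle.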

[7] = NCI Yeast Anticancer Drug Screen. Data for the rad14 strain (AID 159);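 note: 0% = growth of vehicle-treated control cultures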; conditions: S. cerevisiae rad14 strain growth inhibition, hits give high values
Procedure, shortened: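 Growth inhibition vs vehicle controls; genetically altered yeast strain (DNA damage repair defect) treated with test compounds.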

[8] = NCI Yeast Anticancer Drug Screen. Data for the sgs1 mgt1 strain (AID 161);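 note: 0% = growth of cultures given vehicle only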; conditions: S. cerevisiae sgs1 mgt1 strain, hits give high values
Procedure, shortened: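 Test agents were incubated with a DNA-repair-mutant yeast strain. Growth was then read and compared against vehicle-treated controls.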

[9] = NCI Yeast Anticancer Drug Screen. Data for the cln2 rad14 strain (AID 165);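 note: 0% = growth equal to vehicle treated cultures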; conditions: S. cerevisiae cln2 rad14 strain, hits give high values
Procedure, shortened: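 Compounds are applied to the cln2 rad14 yeast strain, and growth is then compared with that of vehicle-treated cultures to give inhibition.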

[10] = NCI Yeast Anticancer Drug Screen. Data for the bub3 strain (AID 167); conditions: S. cerevisiae bub3 mutant strain, hits give high values
Procedure, shortened: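 Readout: yeast growth inhibition, expressed relative to vehicle-only wells. The test organism is a mutant strain from a panel with lesions in DNA repair or checkpoint genes.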

[11] = NCI Yeast Anticancer Drug Screen. Data for the wt2 strain (AID 169);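 note: 0% = growth of vehicle-treated yeast cultures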; conditions: S. cerevisiae wt2 strain growth inhibition, hits give high values
Procedure, shortened: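 This strain belongs to a panel of yeast strains with defined genetic alterations in DNA damage repair or cell cycle control. Compounds are applied, and growth inhibition is measured against vehicle-treated cultures.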

[12] = NCI Yeast Anticancer Drug Screen. Data for the mlh1 strain (AID 171);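 note: 0% = growth of vehicle-treated control cultures of the same strain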; conditions: S. cerevisiae mlh1 strain growth inhibition, hits give high values
Procedure, shortened: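 Growth of the mutant yeast strain after compound exposure, expressed as inhibition relative to vehicle-only controls.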

[13] = NCI Yeast Anticancer Drug Screen. Data for the sgs1 strain (AID 173);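 note: 0% = growth of vehicle-only control cultures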; conditions: S. cerevisiae sgs1 mutant, hits give high values
Procedure, shortened: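 Growth of a yeast strain bearing a defined genetic alteration is measured after compound treatment. Inhibition is expressed relative to vehicle-only controls.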

[14] = NCI Yeast Anticancer Drug Screen. Data for the mlh1 rad18 strain (AID 175); conditions: S. cerevisiae mlh1 rad18 strain growth inhibition, hits give high values
Procedure, shortened: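 Read-out is yeast growth inhibition, calculated against vehicle-only controls. The compound was applied to a strain engineered with DNA damage repair alterations.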

[15] = NCI Yeast Anticancer Drug Screen. Data for the rad18 strain (AID 177); conditions: S. cerevisiae rad18 mutant growth inhibition, hits give high values
Procedure, shortened: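 Growth of the mutant yeast strain after compound exposure, normalised to vehicle-only cultures.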

[16] = at 5.0 µM (retest, dose inferred, filed as 0.5)
[17] = at 50.0 µM (retest, dose inferred, filed as 5.0)

Measured: growth inhibition

CC[n+]1ccc2c(C)c3[nH]c4ccc(O)cc4c3c(C)c2c1
inactive: [1]; at 1.2 µM 5% | [1]; at 3.7 µM 48% | [2]; at 1.2 µM -13% | [2]; at 3.7 µM 7% | [2]; at 11.0 µM 3% | [2]; at 33.0 µM 9% | [2]; at 100.0 µM 14% | [3]; at 1.2 µM 16% | [3]; at 3.7 µM 34% | [3]; at 11.0 µM 64% | [4]; at 1.2 µM -36% | [4]; at 3.7 µM -14% | [4]; at 11.0 µM -16% | [4]; at 33.0 µM -5% | [4]; at 100.0 µM 14% | [5]; at 1.2 µM -24% | [5]; at 3.7 µM 16% | [5]; [16] 58% | [5]; at 11.0 µM 65% | [6]; at 1.2 µM -15% | [6]; at 3.7 µM -1% | [6]; [16] 1% | [6]; at 11.0 µM 0% | [6]; at 33.0 µM 6% | [6]; [17] 16% | [6]; at 50.0 µM 59.5% | [6]; at 100.0 µM 24% | [7]; at 1.2 µM -22% | [7]; at 3.7 µM -10% | [7]; at 11.0 µM -23% | [7]; at 33.0 µM -20% | [7]; at 100.0 µM -10% | [8]; [16] 4% | [8]; [17] 31% | [8]; at 50.0 µM 9.25% | [9]; [16] 5% | [9]; [17] 23% | [9]; at 50.0 µM 9.35% | [10]; at 1.2 µM -19% | [10]; at 3.7 µM -16% | [10]; [16] -8% | [10]; at 11.0 µM -16% | [10]; at 33.0 µM 3% | [10]; [17] 28% | [10]; at 50.0 µM 5.2% | [10]; at 100.0 µM 15% | [11]; at 1.2 µM -5% | [11]; at 3.7 µM -6% | [11]; at 11.0 µM -3% | [11]; at 33.0 µM -1% | [11]; at 100.0 µM 13% | [12]; at 1.2 µM 0% | [12]; at 3.7 µM -16% | [12]; at 11.0 µM -18% | [12]; at 33.0 µM -4% | [12]; at 100.0 µM 10% | [13]; at 1.2 µM 9% | [13]; at 3.7 µM 38% | [13]; at 11.0 µM 43% | [13]; at 33.0 µM 0% | [13]; at 100.0 µM 46% | [14]; [16] 5% | [14]; [17] 30% | [14]; at 50.0 µM 65% | [15]; at 1.2 µM -23% | [15]; at 3.7 µM 2% | [15]; at 11.0 µM 23% | [15]; at 33.0 µM -6% | [15]; at 100.0 µM 6%
active: [1]; at 11.0 µM 70% | [1]; at 33.0 µM 90% | [1]; at 100.0 µM 92% | [3]; at 33.0 µM 85% | [3]; at 100.0 µM 90% | [5]; at 33.0 µM 86% | [5]; [17] 92% | [5]; at 50.0 µM 81.5% | [5]; at 100.0 µM 90%

CC(C)(C)c1nc2c(o1)C(=O)c1ccccc1C2=O
inactive: [1]; at 1.2 µM -27% | [1]; at 3.7 µM -22% | [1]; at 11.0 µM 20% | [2]; at 1.2 µM -30% | [2]; at 3.7 µM -20% | [2]; at 11.0 µM -5% | [2]; at 33.0 µM 63% | [3]; at 1.2 µM -19% | [3]; at 3.7 µM -17% | [3]; at 11.0 µM -7% | [4]; at 1.2 µM -21% | [4]; at 3.7 µM -16% | [4]; at 11.0 µM 19% | [5]; at 1.2 µM -56% | [5]; at 3.7 µM -15% | [5]; [16] 23% | [5]; at 11.0 µM 32% | [6]; at 1.2 µM 11% | [6]; at 3.7 µM 15% | [6]; [16] 14% | [6]; at 11.0 µM 27% | [6]; at 33.0 µM 57% | [7]; at 1.2 µM -15% | [7]; at 3.7 µM -5% | [7]; at 11.0 µM 13% | [8]; [16] 32% | [9]; [16] 3% | [9]; [17] 42% | [10]; at 1.2 µM -3% | [10]; at 3.7 µM 12% | [10]; [16] 52% | [10]; at 11.0 µM 36% | [11]; at 1.2 µM -41% | [11]; at 3.7 µM -26% | [11]; at 11.0 µM 32% | [12]; at 1.2 µM -6% | [12]; at 3.7 µM -3% | [12]; at 11.0 µM 25% | [13]; at 1.2 µM 7% | [13]; at 3.7 µM -10% | [13]; at 11.0 µM 36% | [14]; [16] 21% | [15]; at 1.2 µM -25% | [15]; at 3.7 µM -14% | [15]; at 11.0 µM 4%
active: [1]; at 33.0 µM 89% | [1]; at 100.0 µM 98% | [2]; at 100.0 µM 95% | [3]; at 33.0 µM 87% | [3]; at 100.0 µM 97% | [4]; at 33.0 µM 75% | [4]; at 100.0 µM 95% | [5]; at 33.0 µM 90% | [5]; [17] 91% | [5]; at 50.0 µM 85.2% | [5]; at 100.0 µM 97% | [6]; [17] 77% | [6]; at 50.0 µM 94% | [6]; at 100.0 µM 94% | [7]; at 33.0 µM 79% | [7]; at 100.0 µM 98% | [8]; [17] 70% | [8]; at 50.0 µM 93.3% | [9]; at 50.0 µM 92.1% | [10]; at 33.0 µM 87% | [10]; [17] 90% | [10]; at 50.0 µM 93% | [10]; at 100.0 µM 97% | [11]; at 33.0 µM 72% | [11]; at 100.0 µM 94% | [12]; at 33.0 µM 81% | [12]; at 100.0 µM 96% | [13]; at 33.0 µM 88% | [13]; at 100.0 µM 95% | [14]; [17] 86% | [14]; at 50.0 µM 91.5% | [15]; at 33.0 µM 77% | [15]; at 100.0 µM 95%
